Results reported in PubChem BioAssay (NCATS).
Inconclusive results are not listed. The source made the active and inactive calls. The call rests on the fitted dose curve; in most records, active means well fitted curve in the direction sought with a large enough effect; inconclusive means small, poorly fitted or top-dose-only effect, or another doubt; inactive means no such curve, though single readings can be large or run the other way.

assay: qHTS Assay for Identifying Gametocytocidal Compounds (AID 743244);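 on max response: actives lower the fluorescent signal which means gametocytes are killed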; conditions: P. falciparum 3D7 stage III-V gametocytes, alamarBlue, 72 h; max response: hits give low values
Procedure, shortened: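 Late gametocytes (III–V), P. falciparum 3D7; 72 h drug, then 24 h alamarBlue; resazurin reduction read by fluorescence.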
On the % scale 0 is the no-effect control and ±100 the full control effect; potency means the concentration at half of the fitted maximal effect.

Row | Compound | max response | Potency
1 | Cc1cc(-n2nc3ccc(Cl)cc3n2)c(O)c(C(C)(C)C)c1 | -8.61% (inactive) | –
2 | CC(O)CCCCn1c(=O)c2c(ncn2C)n(C)c1=O (stereo not drawn) | -9.87% (inactive) | –
3 | CN1C[C@@H]2C[C@H]1CN2c1cc2c(cc1F)c(=O)c(C(=O)O)cn2C1CC1 | 2.79% (inactive) | –
4 | O=C(O)COC(=O)Cc1ccccc1Nc1c(Cl)cccc1Cl | 5.55% (inactive) | –
5 | CCCCCCCCCCCCCCCCC(C(=O)O)C(O)(CC(=O)O)C(=O)O (stereo not drawn) | 6.09% (inactive) | –
6 | CNCc1ccccc1 | 8.64% (inactive) | –
7 | Nc1c2c(nc3c1CCC3)CCCC2 | – | 11.2 µM (active)
8 | NNC(=O)CP(=O)(c1ccccc1)c1ccccc1 | -4.41% (inactive) | –
9 | C[C@@H]1O[C@@H](OC[C@H]2O[C@@H](Oc3c(-c4ccc(O)c(O)c4)oc4cc(O)cc(O)c4c3=O)[C@H](O)[C@@H](O)[C@@H]2O)[C@H](O)[C@H](O)[C@H]1O | 3.71% (inactive) | –
10 | CC(=O)Oc1cccc(O)c1 | 2.07% (inactive) | –
11 | CC1CCN(CCCC(=O)c2ccc(F)cc2)CC1 | 1.92% (inactive) | –
12 | NC(=O)CCCCC1CCSS1 (stereo not drawn) | 0.706% (inactive) | –
13 | O=C(NCC(O)CO)c1c(I)c(C(=O)NCC(O)CO)c(I)c(N(CCO)C(=O)CO)c1I (stereo not drawn) | 8.95% (inactive) | –
14 | CC(=O)N[C@H]1[C@H]([C@H](O)[C@H](O)CO)OC(C(=O)O)=C[C@@H]1N=C(N)N | 5.37% (inactive) | –
15 | CC(C)CCOC(=O)c1ccc(N(C)C)cc1 | -13.7% (inactive) | –
16 | CCOC(N)=O | -2.14% (inactive) | –
17 | NC(=O)N[C@@H](CCC(=O)O)C(=O)O | -4.71% (inactive) | –
18 | CCc1nnc(NS(=O)(=O)c2ccc(N)cc2)s1 | -5.5% (inactive) | –
19 | CC(=O)OC[C@H]1O[C@@](COC(C)=O)(O[C@H]2O[C@H](COC(C)=O)[C@@H](OC(C)=O)[C@H](OC(C)=O)[C@H]2OC(C)=O)[C@@H](OC(C)=O)[C@@H]1OC(C)=O | -6.87% (inactive) | –

Row | Compound | max response | Potency
20 | CC(C(=O)O)c1ccc2c(c1)Cc1cccnc1O2 (stereo not drawn) | -8.08% (inactive) | –
21 | COc1cc(O)cc(O)c1 | -9.75% (inactive) | –
22 | O=C(O)CCCc1ccccc1 | 13.9% (inactive) | –
23 | CN1CCCN=C1COC(=O)C(O)(c1ccccc1)C1CCCCC1 (stereo not drawn) | -2.61% (inactive) | –
24 | OCC(O)CS (stereo not drawn) | 0.0928% (inactive) | –
25 | NCc1ccc(S(N)(=O)=O)cc1 | -0.707% (inactive) | –
26 | COc1ccccc1OC(=O)Oc1ccccc1OC | 1.99% (inactive) | –
27 | CC(C)NC[C@@H](O)COc1ccc(CC(N)=O)cc1 | 23.6% (inactive) | –
28 | C[n+]1ccccc1/C=N/O | 8.92% (inactive) | –
29 | O=C(O)c1cc(=O)c2ccccc2o1 | 42.7% (inactive) | –
30 | COc1cc(C(=O)NCCCCCC(=O)O)cc(OC)c1OC | 4.11% (inactive) | –
31 | Nc1ncnc2c1ncn2[C@@H]1O[C@H](COP(=O)(O)O)[C@@H](O)[C@H]1O | -1.97% (inactive) | –
32 | Cc1[nH]c(C)c(Cl)c(=O)c1Cl | -2.25% (inactive) | –
33 | CC(C)(C)C(=O)OCOC(=O)[C@@H]1N2C(=O)[C@@H](NC(=O)[C@H](N)c3ccccc3)[C@H]2SC1(C)C | 0.54% (inactive) | –
34 | OC(CCN1CCCC1)(c1ccccc1)C1CCCCC1 (stereo not drawn) | 3.62% (inactive) | –
35 | O=C(NCN1CCOCC1)c1cnccn1 | -4.94% (inactive) | –
36 | CCc1cccc(CC)c1NC(=O)CN(CC(=O)O)CC(=O)O | 12.1% (inactive) | –
37 | O=C1CC[C@@H](C(=O)O)N1 | -5.19% (inactive) | –
38 | O=C(CCBr)N1CCN(C(=O)CCBr)CC1 | -1.41% (inactive) | –
